The campaign covered roughly 320,000 compounds. About 2,100 (0.66%) were called active. Another 53% or so got no clear call; they are omitted. The call rests on the fitted dose curve; in most records, active means well fitted inhibition curve with a large enough effect in the signal ratio, with a control signal flat (not every such curve was filed as active); inconclusive means small, poorly fitted or top-dose-only effect, or effect the other way, or a change in a side signal; inactive means flat fitted curve, though single readings scatter; the % refers to the signal ratio. The list comes from a sample in which actives are over-represented; it also holds similar structures and randomly drawn compounds.
Potency means the concentration at half of the fitted maximal effect.

The assay in a line: qHTS Assay for Lipid Storage Modulators in Drosophila S3 Cells.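 On cell number change: cells counted by Cell Tracker Red CMTPX staining in the red channel.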 On lipid storage change, negative = inhibition: on the % scale 0 is the no-effect control and ±100 the full control effect. To be noted: BODIPY lipid droplet fluorescence, 18-24 h, cells fed with added oleic acid; cell number change: measured here: cell count max response; series mostly up to 46.1 µM; lipid storage change, negative = inhibition: at the top concentration. The method, boiled down: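 Drosophila S3 cells loaded with oleic acid (400 uM, as added) and compounds at several concentrations; lipid droplets imaged by 488-nm laser-scanning cytometry, 500–530 nm intensity and object ratio to cell channel. Percent activity normalized to 20 uM Triacsin C.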
(Quantitative high-throughput screening tests each substance at several concentrations.)
Consider `CS(=O)(=O)c1ccccc1C(=O)N(CCc1ccccc1)Cc1ccccc1`, for which the “lipid storage change, negative = inhibition” value was -1.63% (inactive) and the cell number change came out at -4.69%.
For `Cc1cc2n(n1)SC(Nc1cc(Cl)ccc1Cl)N2` (stereo unspecified), in that order: -11.4% (inactive) and -3.68%.
As for `Cn1c(SCC(=O)Nc2nccs2)nnc1-c1ccco1`, the compound was classed as inactive and the cell number change was 19.7%.
Regarding `O=C(CN1C(=O)NC(Cc2ccccc2)C1=O)Nc1ccc(OC(F)(F)F)cc1` (stereo unspecified), the Potency is 23.1 µM (active) and the cell number change is -11.8%.
Take `CC1CC1C(=O)OCC(=O)NCc1ccccc1Cl` (stereo unspecified): the Potency is 32.6 µM (active) and the cell number change was -18.4%.
On to `COc1cc(Cl)nn(-c2ccccc2)c1=O`, for which the “lipid storage change, negative = inhibition” value is 6.03% (inactive) and the cell number change stood at 0.264%.
The like results for `Cc1ccc(CCNC(=O)C2CCCN(S(=O)(=O)N3CC(C)CC(C)C3)C2)cc1` (stereo unspecified) were, in that order, -23.2% (inactive) and -24.2%.
For `O=C(Cc1ccccc1Cl)NCCCn1ccnc1`, the “lipid storage change, negative = inhibition” value is -1.3% (inactive) and the cell number change is -1.19%.
As to `N#C/C(=C\c1c(N2CCC(C(N)=O)CC2)nc2ccccn2c1=O)C(=O)NC1CCCCC1`, the Potency was 0.164 µM (active) and the cell number change is -18.3%.
Consider `CC(=O)N1CCc2c(sc(NC(=O)Cc3ccc(F)cc3)c2C#N)C1`, for which the compound was classed as inactive and the cell number change is 7.34%.
Consider `CCOC(=O)c1ccc(CNC(=O)C(Cc2c[nH]c3ccccc23)NC(C)=O)o1` (stereo unspecified), for which the result was inactive.
`COc1ccc(NC(=O)C2CCCN(S(=O)(=O)c3cccnc3)C2)c(OC)c1` (stereo unspecified): the “lipid storage change, negative = inhibition” value was -0.456% (inactive) and the cell number change is 12.4%.
For the compound `O=C(O)Cc1sc(Nc2cccc3ccccc23)nc1-c1ccc(Cl)cc1`, the “lipid storage change, negative = inhibition” value is 8.83% (inactive) and the cell number change is 13.4%.
Regarding `C=CCn1c(SCC(=O)NC(=O)c2cccc([N+](=O)[O-])c2)nnc1-c1ccccc1F`, the “lipid storage change, negative = inhibition” value is -0.693% (inactive) and the cell number change was -9.47%.
The like results for `NCCNC[C@@H]1COC2(CCCCCCCCCCC2)O1` were, in that order, -8.63% (inactive) and 6.45%.
In the case of `Fc1cccc(Cl)c1Cn1nnc2c(NCc3ccccn3)ncnc21`, the “lipid storage change, negative = inhibition” value was -4.63% (inactive) and the cell number change was -17.4%.
Take `Cc1ccnc(NC(=O)/C=C/c2cccs2)c1`: the result was inactive and the cell number change was -3.66%.
With `CCN1C(=O)N(c2ccc(C(C)=O)cc2)S(=O)(=O)c2ccccc21`, the “lipid storage change, negative = inhibition” value was 20.2% (inactive) and the cell number change was 7.75%.
In the case of `CC(=O)N1N=C(c2ccncc2)OC12CCCCCC2`, the “lipid storage change, negative = inhibition” value is 5.71% (inactive) and the cell number change was determined as 5.48%.
For `Cc1cccc(NC(=O)c2sc(Cl)nc2C)c1C`, in that order: 17.3% (inactive) and 27.7%.
Regarding `CCOC(=O)C1CCN(CC(=O)c2c(C)[nH]c3ccccc23)CC1`, the result was inactive.
For the compound `CCN(C(=O)CSc1nnc(COc2ccccc2F)n1N)C1CCS(=O)(=O)C1` (stereo unspecified), the outcome was inactive.
For `COc1cccc(CNC(=O)CCC2CCCN(C(=O)c3cc(C)on3)C2)c1` (stereo unspecified), the “lipid storage change, negative = inhibition” value is 3.38% (inactive) and the cell number change is 6.95%.
Take `Cc1ccc(S(=O)(=O)NCC(=O)NCC(=O)N2CCC(C)CC2)cc1`: the result was inactive and the cell number change is 27.4%.
In the case of `O=[N+]([O-])c1ccc(-c2csc(Nc3ccccc3)[n+]2Cc2ccccc2)cc1`, the Potency was 13 µM (active) and the cell number change was -27.2%.
Regarding `Cn1cc(CN2CCC(CO)CC2)c(-c2ccc(Oc3ccccc3)cc2)n1`, the “lipid storage change, negative = inhibition” value was 15.5% (inactive) and the cell number change came to -5.37%.
For `O=C(CS(=O)(=O)Cc1ccccc1)NCc1ccco1`, in that order: -0.383% (inactive) and -5.74%.
`COc1ccc(NC(=O)C2CCCN2S(=O)(=O)c2ccc(F)cc2)cc1` (stereo unspecified): the cell number change was -1.12% and the lipid storage change, negative = inhibition was -17.7% [at 9.22 µM] (inactive).
For `COc1cc(/C=C/C(=O)OCC(=O)N2CC3(C)CC2CC(C)(C)C3)ccc1O` (stereo unspecified), the Potency was 0.651 µM (active) and the cell number change worked out at 18.4%.
Consider `CN1C(=S)SC(N(O)C(=O)Nc2ccc(Cl)c(Cl)c2)C1(C)C` (stereo unspecified), for which the “lipid storage change, negative = inhibition” value is -7.63% (inactive) and the cell number change came out at -15%.
Turning to `COc1ccc(OC)c(S(=O)(=O)N2CCCC(C(=O)N3CCCCCC3)C2)c1` (stereo unspecified), the Potency was 3.26 µM (active) and the cell number change was -13.8%.
On to `O=C(Nc1ccc(F)cc1)c1ccc(CN2CCc3ccccc3C2)cc1`, for which the Potency was 5.17 µM (active) and the cell number change is -4.53%.
For the compound `CCOC(=O)C1=NN(c2cccc(Cl)c2)C2=NC(C)=C(C(=O)OC)C(c3cccs3)N12` (stereo unspecified), the “lipid storage change, negative = inhibition” value was -3.04% (inactive) and the cell number change came out at -18.3%.
For `COc1ccccc1C(=O)NC(=O)COC(=O)c1oc2ccccc2c1C`, in that order: -2% (inactive) and 20%.
For `Cc1ccsc1C(=O)OCC(=O)NC1CCS(=O)(=O)C1` (stereo unspecified), in that order: -5.35% (inactive) and 0.0545%.
`O=C(C1COc2ccccc2O1)N1CCCC1` (stereo unspecified): the Potency is 6.51 µM (active) and the cell number change was 0.347%.
For `CC(=Nc1ccccc1O)c1sc2ccccc2c1O`, the Potency is 25.9 µM (active) and the cell number change was found to be -13.3%.
On to `CC(C)=C1C2CCC1C(C(=O)NCCc1ccccc1)C2C(=O)O` (stereo unspecified), for which the “lipid storage change, negative = inhibition” value was 5.32% (inactive) and the cell number change was 6.84%.
For `CCc1nnc(NC(=O)CSc2nnc(-c3c[nH]c4ccccc34)n2C)s1`, in that order: 3.62% (inactive) and 4.19%.
On to `COc1ccc(N2CCCn3c2nc2c3c(=O)n(CCN3CCOCC3)c(=O)n2C)cc1`, for which the “lipid storage change, negative = inhibition” value is -1% (inactive) and the cell number change worked out at -8.81%.
As to `O=C1c2ccccc2NC(c2cccc([N+](=O)[O-])c2)N1CCc1ccccc1` (stereo unspecified), the Potency was 5.8 µM (active) and the cell number change was 8.73%.
Turning to `CCC(=O)Nc1ccc(NC(=O)c2ccccc2Cl)nc1`, the compound was classed as inactive and the cell number change was 7.43%.
For `CCOC(=O)C1=C(CBr)NC(=O)NC1C` (stereo unspecified), in that order: “inactive” and -12.6%.
`Cc1ccc(C(=O)Nc2cccc(C(=O)O)c2)cc1`: the “lipid storage change, negative = inhibition” value is -0.691% (inactive) and the cell number change was -13.9%.
The like results for `O=C(Nc1ccccc1N1CCCCC1)c1ccc(Cl)cc1` were, in that order, 11.4% (inactive) and 12%.
Turning to `COc1cc(OC)c(CN2CCCCCCC2)cc1Br`, the Potency was 29.1 µM (active) and the cell number change was -11.5%.
For `COc1cc(C(=O)NCc2nnc(SCC(=O)N3CCCCC3)o2)cc(OC)c1OC`, in that order: 18.4 µM (active) and 4.42%.
As for `CCN(CC)c1nc(N)nc(NS(=O)(=O)c2ccc(Cl)cc2)n1`, the “lipid storage change, negative = inhibition” value is 8.21% (inactive) and the cell number change is 7.29%.
On to `CC(C)N1C(=O)N(c2ccccc2)C(C)(O)CC1(C)C` (stereo unspecified), for which the “lipid storage change, negative = inhibition” value is 7.15% (inactive).
In the case of `COc1ccc(NC(=O)c2cc(Cl)ccc2Cl)c([N+](=O)[O-])c1`, the “lipid storage change, negative = inhibition” value is 18.3% (inactive) and the cell number change is -6.66%.
